Experimental data: PubChem BioAssay AID2685 (National Center for Advancing Translational Sciences (NCATS), 2010)
The whole screen tested about 320,000 compounds, of which about 2,100 (0.66%) were called active. Inconclusive results (about 53%) are left out. The call rests on the fitted dose curve; in most records, active means well fitted inhibition curve with a large enough effect in the signal ratio, with a control signal flat (not every such curve was filed as active); inconclusive means small, poorly fitted or top-dose-only effect, or effect the other way, or a change in a side signal; inactive means flat fitted curve, though single readings scatter; the % refers to the signal ratio. The full list was thinned out, with actives kept by preference.

Test: qHTS Assay for Lipid Storage Modulators in Drosophila S3 Cells;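 on cell number change: cells counted by Cell Tracker Red CMTPX staining in the red channel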; on lipid storage change, negative = inhibition: on the % scale 0 is the no-effect control and ±100 the full control effect
Settings: BODIPY lipid droplet fluorescence, 18-24 h, cells fed with added oleic acid; cell number change: measured here: cell count max response; series mostly up to 46.1 µM; lipid storage change, negative = inhibition: at the top concentration
How it was run: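 Laser-scanning cytometry quantifies lipid droplet accumulation (500–530 nm total intensity; droplet/cell object ratio) in oleic acid-fed (400 uM added) Drosophila S3 cells treated with a concentration series. 20 uM Triacsin C defined 100% inhibition.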
Potency means the concentration at half of the fitted maximal effect.

SMILES	lipid storage change, negative = inhibition	cell number change [%]	Potency	outcome
COc1cc(C(=O)NCCOc2ccccc2)cc(OC)c1OC	1.93% (inactive)	-10.6		
CCC(C)(C)NC(=O)C1CC(=O)N(CCc2ccc(F)cc2)C1 (stereo unspecified)		-4.05	23.1 µM (active)	
CCCN(CCC)Cc1c(C(=O)N/N=C/c2c[nH]c3ccccc23)nnn1-c1nonc1N		9.46		inactive
O=C(C1CCN(S(=O)(=O)N2CCOCC2)CC1)N1CCN(Cc2ccc3c(c2)OCO3)CC1	11.7% (inactive)	-10.4		
COc1ccc(CCNC(=O)COc2ccc(S(=O)(=O)NC(C)C)cc2Cl)cc1OC	-26% (inactive)			
NS(=O)(=O)c1ccc(CNC(=O)CSc2nc3ccc(Cl)cc3[nH]2)cc1	-1.11% (inactive)	-16.1		
CC1CCN(S(=O)(=O)c2ccc(NC(=O)c3ccco3)cc2)CC1		-3.17	16.4 µM (active)	
COc1ccccc1NC(=O)NNC(=O)C(C)Oc1ccc2ccccc2c1 (stereo unspecified)	6.71% (inactive)	7.76		
O=C(CSc1nc2ccccc2nc1N1CCCC1)Nc1ccc(F)cc1	-16.8% (inactive)	7.49		
COc1cc(S(=O)(=O)NCc2ccccc2)ccc1F		6.61		inactive
O=C(CBr)Nc1c2c(nn1-c1ccccc1)CSC2		23.5		inactive
CC(C)N(C(=O)CSc1nnc(NC(=O)c2cccs2)s1)C(C)C	-9.8% (inactive)	-20.6		
COc1ccc(CCNC(=O)Cn2cnc3c(nnn3Cc3ccc(C)cc3)c2=O)cc1OC	5.48% (inactive)	-15.1		
C=CCn1c(O)c(C=Nc2ccccc2)sc1=S	12.5% (inactive)	8.83		
COC(=O)c1ccc2c(=O)n(CCCCCC(=O)O)c(=S)[nH]c2c1	5.22% (inactive)	9.06		
COc1ccc2c(c1)c(CC(=O)OC(C)C(=O)N(C)C)c(C)n2C(=O)c1ccc(Cl)cc1 (stereo unspecified)		-15.8	1.46 µM (active)	
CC(=O)C1=C(Nc2ccccc2)CC(C)(O)C(C(C)=O)C1c1ccccc1 (stereo unspecified)	5.22% (inactive)	6.32		
CC(C)C(OC(=O)c1ccco1)C(=O)NC1CCCCC1 (stereo unspecified)	4.26% (inactive)	10.7		
COc1ccc(NC(C)=[N+](C)CCNS(=O)(=O)c2ccc(Cl)cc2)cc1	27.3% (inactive)			
CCC(=O)Nc1ccc(NC(=O)CSc2nnc(-c3ccco3)n2C)cc1		8.55		inactive
CCn1c(=O)c(C(=O)Nc2ccccc2C)c(O)c2ccccc21		4.59		inactive
COC(=O)CNc1nc(C2CC2)nc2c1nnn2Cc1ccccc1Cl	-17.4% (inactive)	-11.7		
COC(=O)c1c(NC(=O)CC2SC(N)=NC2=O)sc2c1CCCC2 (stereo unspecified)				inactive

SMILES	lipid storage change, negative = inhibition	cell number change [%]	Potency	outcome
CCC(=O)N1CCN(c2ccccc2NC(=O)c2ccc([N+](=O)[O-])o2)CC1		-1.26	10.3 µM (active)	
CCN1C(=O)[C@H]2[C@@H](c3ccc(C)cc3)N3C(=O)N(c4ccccc4)C(=O)[C@@]3(CC)[C@H]2C1=O		16.2		inactive
CCCn1c(/C=N/Nc2nc3ccccc3[nH]2)nc2ccccc21		-13.7	13 µM (active)	
Cc1cc(C)c(Nc2ncnc(N)n2)c(C)c1	6.89% (inactive)	-1.29		
O=C(O)c1cc(-c2cccnc2)nc2ccc(Br)cc12		9.56		inactive
COc1cccc(CNC(=O)CCl)c1	-9.82% (inactive)	5.99		
COc1cccc(NC(=O)C(Cc2ccccc2)n2cccc2)c1 (stereo unspecified)		23.9		inactive
O=C(O)c1ccc2c(c1)C(=O)N(c1ncccn1)C2=O	2.95% (inactive)	-0.987		
Cc1ccccc1OCCNc1ccc(C(F)(F)F)cc1[N+](=O)[O-]	-9.82% (inactive)	-21		
CCCn1cc(S(=O)(=O)c2ccc(OC)cc2)c(=O)c2cc(OCC)ccc21	-20.7% (inactive)			
COc1ccc(C2(c3ccc(OC)cc3)NC(=O)N(CC(=O)Nc3ccccc3)C2=O)cc1		10.9		inactive
COc1cccc(C2CC(c3cccs3)=NN2C(=O)CSc2nc3ccccc3o2)c1OC (stereo unspecified)	-2.37% (inactive)	8.7		
CSc1ccc(S(=O)(=O)NC2CCCCC2)cc1		26.8	23.1 µM (active)	
COc1ccc(S(=O)(=O)Nc2ccccc2N2CCOCC2)cc1[N+](=O)[O-]	-24.1% (inactive)	0.857		
COc1ccc(CCNC(=O)C2CCN(C(=O)c3ccc(Cl)cc3)CC2)cc1	17.4% (inactive)	-13.5		
COc1cc(COC(=O)c2cnc(C)cn2)c(OC)cc1Br		4.62	0.517 µM (active)	
O=C(Oc1ccc(=O)n(-c2ccccc2)n1)c1cccc(Cl)c1	-13.7% (inactive)	-1.38		
COCCNC(=O)c1ccc(CSCc2cccc(Cl)c2)o1		7.62		inactive
CCOc1ccc2nc(N3C(=O)/C(=C/c4ccccc4)NC3=S)sc2c1		-2.65	9.2 µM (active)	
Cc1ccc(NS(=O)(=O)c2cc(C(=O)O)ccc2Cl)cc1		-3.53	2.31 µM (active)	
Cc1cc(C)nc(SCc2cn3c(C)cccc3n2)n1	22.7% (inactive)	13.2		
COc1ccc(S(=O)(=O)c2c(O)c3ccc(C(=O)Nc4ccccc4)cc3[nH]c2=O)cc1	26.4% (inactive)	23		
